# In all, about 310,000 compounds went through this assay and about 14,000 (4.5%) showed an effect of 50% or more. The effect is printed as a negative number. The list comes from a sample in which strong results are over-represented; it also holds similar structures and randomly drawn compounds.
# Target: human ether-à-go-go-related gene (hERG) potassium channel (human, UniProt Q12809)
# Experiment: primary screen, population patch clamp on CHO cells stably expressing hERG; higher = less effect of the substance
# 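Note: peak tail current of the secondary pulse compared with the same well before compound.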
# Sequence of human ether-à-go-go-related gene (hERG) potassium channel (Q12809 whole entry, looked up): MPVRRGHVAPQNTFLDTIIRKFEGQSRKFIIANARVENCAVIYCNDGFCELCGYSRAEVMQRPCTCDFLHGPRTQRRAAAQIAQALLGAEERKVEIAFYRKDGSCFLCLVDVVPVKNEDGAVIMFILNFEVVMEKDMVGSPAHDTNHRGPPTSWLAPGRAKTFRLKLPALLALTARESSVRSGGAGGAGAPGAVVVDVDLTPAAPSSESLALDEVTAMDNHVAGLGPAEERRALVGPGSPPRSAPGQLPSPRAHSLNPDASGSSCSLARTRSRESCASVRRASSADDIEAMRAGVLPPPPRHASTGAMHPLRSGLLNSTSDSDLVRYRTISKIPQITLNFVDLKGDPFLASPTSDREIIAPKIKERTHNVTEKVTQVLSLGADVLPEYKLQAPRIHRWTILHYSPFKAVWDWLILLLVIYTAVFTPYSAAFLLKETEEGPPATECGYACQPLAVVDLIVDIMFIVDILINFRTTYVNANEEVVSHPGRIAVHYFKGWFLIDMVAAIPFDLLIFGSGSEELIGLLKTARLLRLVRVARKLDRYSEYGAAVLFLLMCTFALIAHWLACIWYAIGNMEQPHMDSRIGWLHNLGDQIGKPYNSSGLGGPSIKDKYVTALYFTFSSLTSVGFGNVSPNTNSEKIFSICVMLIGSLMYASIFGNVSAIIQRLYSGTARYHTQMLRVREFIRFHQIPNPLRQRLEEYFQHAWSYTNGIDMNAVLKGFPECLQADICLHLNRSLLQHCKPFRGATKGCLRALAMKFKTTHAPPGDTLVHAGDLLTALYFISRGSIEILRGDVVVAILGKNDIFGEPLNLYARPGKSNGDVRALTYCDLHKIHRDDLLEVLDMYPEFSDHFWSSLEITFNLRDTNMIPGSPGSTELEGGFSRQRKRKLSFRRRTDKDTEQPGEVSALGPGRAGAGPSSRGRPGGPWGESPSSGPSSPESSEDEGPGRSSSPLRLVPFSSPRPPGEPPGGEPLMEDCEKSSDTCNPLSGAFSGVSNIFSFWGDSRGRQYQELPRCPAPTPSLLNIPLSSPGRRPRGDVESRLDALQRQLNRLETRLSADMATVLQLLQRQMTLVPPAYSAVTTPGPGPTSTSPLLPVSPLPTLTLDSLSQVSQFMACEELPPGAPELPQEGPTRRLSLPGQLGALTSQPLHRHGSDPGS
row,SMILES,"hERG current change (%, negative = inhibition) at 10uM [%]"
1,CN1CCN(Cc2ccc(Sc3ccc(Cl)cc3)c([N+](=O)[O-])c2)CC1,-80.4
2,CCc1ccc(/C=N/NC(=O)c2cc(-c3ccccc3OC)nc3ccccc23)s1,9.69
3,CSCC(=O)N1CCCC(N2CCN(c3ccc(F)cc3)CC2)C1 (stereo not shown),-22.9
4,COCCOCC(O)CN1CCN(c2ccccc2)CC1.O=C(O)C(=O)O (stereo not shown),-3.37
5,O=C(COC(=O)c1ccco1)NCc1ccc(Cl)cc1,4.21
6,CCOc1ccc(/C(O)=C2/C(=O)C(=O)N(c3cc(C)on3)C2c2ccc(C(=O)OC)cc2)cc1 (stereo not shown),11.3
7,Cc1cc(C)cc(NC(=O)NC2CCCCCCC2)c1,-5.07
8,O=C(Cc1ccc(F)cc1)N1CCN=C1SCc1ccc([N+](=O)[O-])cc1,-47.3
9,Cn1cc(/C(Cc2ccccc2)=N\O)c2ccccc21,4.78
10,CC1=C(C(=O)N2CCOCC2)C(c2c(C)cc(C)cc2C)NC(=S)N1 (stereo not shown),10.5
11,COc1ccccc1CCNS(=O)(=O)c1cn(C)nc1C,1.14
12,COc1ccc2cc3cc(C(=O)NCCN4CCc5ccccc5C4)sc3nc2c1,-32.9
13,Cc1cc(Cl)ccc1NC(=O)CN1CCCC1,27.1
14,CCOc1ccc(N/C(N)=N/c2nc(CSc3nnc(C)s3)cc(=O)[nH]2)cc1,12.5
15,CCOC(=O)CNC(=S)N(CCCN1CCCCCC1)Cc1cccs1,-65.8
16,CC#CC(=O)N1CCC(CCC(=O)N(C)Cc2ccccc2)CC1,-7.72
17,COc1cc(CNS(=O)(=O)CCl)cc(OC)c1OC,12.7
18,Cc1cc(C)c(OCCN2CCCC2)c(Cl)c1,-42.1
19,S=c1[nH]nc(Cc2ccccc2)n1Cc1ccco1,-5.08
20,COc1ccc(N2CCN(c3cc(C)nc4ccc(OC)cc34)CC2)cc1,-69.1
21,CN(C)C(N)=NCCC[C@H](N)C(=O)O.Cl,9.67
22,Cc1ccc(N=C(NO)c2nonc2N)cc1,10.1
23,O=C(NCCc1nc2ccccc2[nH]1)/C(=C/c1ccc2c(c1)OCO2)NC(=O)c1ccccc1Cl,-80.6

row,SMILES,"hERG current change (%, negative = inhibition) at 10uM [%]"
1,O=C(CN1CCN(c2ccccn2)CC1)NCc1cccs1,-26.2
2,C1CCc2c(nc3nnnn3c2N2CCOCC2)C1,-3.03
3,NC(=O)C1(N2CCCCC2)CCN(CC(=O)Nc2cc(Cl)ccc2Cl)CC1,-72
4,CCS(=O)(=O)n1nc(-c2ccccc2)nc1NCc1ccco1,-29.9
5,O=C(c1cc(COc2ccc(F)cc2F)on1)N1CCN(C(=O)c2ccco2)CC1,-57.3
6,C/C(Cn1nc([N+](=O)[O-])cc1C)=N\NC(=O)COc1c(Cl)cc(Cl)cc1Cl,-68
7,CCCN1CCc2c(sc(NC(=O)C3CCN(S(=O)(=O)c4cccs4)CC3)c2C(N)=O)C1.Cl,-61.3
8,Cc1cn2c(=O)c(C(=O)N3CCN(c4ccccc4F)CC3)cnc2s1,-6.27
9,CSc1ccc(CN(C)CC(=O)NCc2ccc(F)cc2)cc1,-70.1
10,CCCCNC(=O)N1CCN(c2ncccn2)CC1,3.43
11,Cn1c(-c2ccc(Br)cc2)cnc1NCc1ccc(C#N)cc1.O=C(O)C(=O)O,-76.6
12,Cl.Clc1ccccc1CN1CCN(/N=C/c2ccncc2)CC1,-24.3
13,Cc1ccc2nc(CCl)[n+]([O-])c(-c3ccccc3)c2c1,1.16
14,Cn1c(SCC(=O)Nc2nc3ccccc3s2)nnc1-c1ccccc1,10.3
15,CCc1ccc(N=C2NC(=O)/C(=C/c3ccc(OCC(=O)O)cc3)S2)cc1,14.6
16,CC(C)(C)c1ccc(NC(=O)CNC2CCCc3ccccc32)cc1.Cl (stereo not shown),2.24
17,O=C1CCc2cc(S(=O)(=O)N3CCCC3C(=O)NC3CCCCCCC3)ccc2N1 (stereo not shown),-50.3
18,CC(NC(=O)N(Cc1ccccc1)Cc1ccc2c(c1)OCO2)(C(F)(F)F)C(F)(F)F,7.8
19,CCCNC(=O)c1onc(CSc2cccc(OC)c2)c1C(=O)NCCC,-7.12
20,COc1ccc(N2CCN(C(CNS(=O)(=O)c3cccs3)c3cccnc3)CC2)cc1 (stereo not shown),-72.5
21,Cc1nn(CC(=O)NCc2ccccc2)c(=O)c2cccn12,9.27
22,COc1ccc2cc(-c3ccccc3)ncc2c1,5.65
23,O=S(=O)(Cc1ccccc1)NCC1CCCN(Cc2ccc3nonc3c2)C1 (stereo not shown),-51.2

row,SMILES,"hERG current change (%, negative = inhibition) at 10uM [%]"
1,N/C(=N\OC(=O)c1cccnc1)c1ccc(Cl)cc1Cl,12.7
2,Cl.ClCCN1CCN(c2ccnc3cc(Cl)ccc23)CC1,-20.8
3,COc1ccc(C2NC(=O)C(C#N)=C(S)N2c2ccc(C)cc2)cc1OC (stereo not shown),18.2
4,O=c1nc2n(c3c4c(sc13)CCC4)CCC2,5.51
5,CC(C)(C)c1ccc(C(=O)NNC(=O)C(=O)N2CCCCC2)cc1,14.3
6,Cc1ccc(S(=O)(=O)N(C)C)cc1NC(=S)N(C)C1CCN(C)CC1,16.2
7,Cc1cc(C)nc(N(C#N)CN2C(=O)c3ccccc3S2(=O)=O)n1,0.542
8,CCCCn1c(-c2csc(CCC)c2)n[nH]c1=S,14.8
9,COc1cc(/C=N/NC(=O)CCc2n[nH]c(=O)[nH]c2=O)ccc1O,-0.627
10,O=c1[nH]nnc2c1sc1nc(N3CCOCC3)c3c(c12)CCCC3,-12.4
11,COc1ccc(F)c(CN(C)CC2CCCN(CCc3ccc(F)cc3)C2)c1 (stereo not shown),-73.4
12,COC(=O)C1C(=O)N2CCCSC2=C(C#N)C1c1cccs1 (stereo not shown),1.49
13,CCOC(=O)C1CCCN(C(=O)c2ccc3c(c2)NC(=O)C(N2CCOCC2)S3)C1 (stereo not shown),19.7
14,Cc1ccc(S(=O)(=O)NCC(=O)NCCc2c[nH]c3ccccc23)cc1C,3.3
15,Cc1ccc(N2C(=O)NC(=O)/C(=C\c3cn(CC(=O)O)c4ccccc34)C2=O)cc1,16.8
16,O=C(CN1CCN(S(=O)(=O)c2ccc(Cl)cc2)CC1)NCc1cccs1,-59.1
17,Cc1ccc(C(C)(C)C)cc1S(=O)(=O)Nc1nc2ccccc2nc1Cl,-33.6
18,COc1cccc(NC(=O)c2c(F)cccc2F)c1,-6.78
19,CCOC(=O)c1c(NC(=O)CCS(=O)(=O)c2ccccc2)sc2c1CC(C)(C)NC2(C)C,-44.9
20,COC1(OC)N=C(N)C2(C#N)C(c3ccccc3)NC(C)=CC12C#N (stereo not shown),2.16
21,CCCCCCn1c(=O)c(C(=O)Nc2nnc(C)s2)c(O)c2ccccc21,-1.74
22,COCCCN1CC(=O)N2C(c3cccc(OC)c3)c3[nH]c4ccccc4c3C[C@H]2C1=O (stereo partly shown),-14.3
23,NC1=NC[C@H](Cc2ccc(O)cc2)N1CCCCC1CCCCC1,-50.2

row,SMILES,"hERG current change (%, negative = inhibition) at 10uM [%]"
1,Cc1cc(C)nc(N(C#N)Cc2cccc3ccccc23)n1,3.61
2,C[n+]1ccc(C(=O)N/N=C/c2ccco2)cc1.[I-],26.7
3,CN(Cc1cnccn1)Cc1nc(Cc2ccccc2F)no1,-0.154
4,O=C(NC1CCC(O)CC1)c1ccc(-c2ccc([N+](=O)[O-])cc2)o1 (stereo not shown),-76.2
5,CN(C)CCCN(C(=O)CCSc1ccccc1)c1nc2cc3c(cc2s1)OCO3.Cl,-48.2
6,COc1cccc(NC(=O)C(c2ccccc2)N2CCNC(=O)C2)c1 (stereo not shown),-7.23
7,O=C(C1=C[C@H](C2CC2)C[C@H](OCc2ccc(CO)cc2)O1)N1CCN(Cc2ccc3c(c2)OCO3)CC1,-57.8
8,Cc1c(C(=O)NCC(c2ccco2)N2CCCC2)oc2ccc(Cl)cc12 (stereo not shown),-42.1
9,COc1ccc(-c2c3c(=O)n(C)c(=O)n(C)c3cn2Cc2cccnc2)cc1,4.55
10,Cc1ccc(CN2C(=O)c3ccccc3Sc3ccc(C(=O)NCCN4CCOCC4)cc32)cc1,-15.2
11,CCC(=O)NCc1ccc(-c2nc3ncccc3o2)cc1,13
12,CCCC1CCC(c2nc(-c3cccnc3)no2)CC1 (stereo not shown),2.03
13,COc1ccc(-n2c(Cc3cccn3C)nnc2SCC(=O)N2CCCc3ccccc32)cc1,-13.9
14,COC(=O)CSC1=C(C#N)C(c2cccc(F)c2)CC(=O)N1 (stereo not shown),9.97
15,O=c1c(Cc2ccc(Cl)cc2)c(O)ccn1Cc1cccs1,4.04
16,CC1(C)CC(C(CC(=O)O)c2ccccc2)CCO1 (stereo not shown),28.9
17,O=C(N/N=C\c1cc([N+](=O)[O-])ccc1N1CCCC1)c1ccccn1,-3.3
18,Cc1nn(C2CCS(=O)(=O)C2)c(Cl)c1/C=C/C(=O)OCC(=O)c1cc(C)n(-c2ccc(F)cc2)c1C (stereo not shown),4.11
19,CCc1noc(C)c1C(=O)Nc1ccc(F)c(F)c1,-15.4
20,CC(C)CN1CCC(=O)N([C@H](CO)Cc2ccccc2)CC1,6.64
21,O=C1CC(N(O)c2ccccc2)C(=O)N1c1cc(Cl)cc(Cl)c1 (stereo not shown),16.2
22,CN(CCc1ccccn1)C(=O)c1cccnc1Oc1ccccc1,11.3

# Reference: article PMC4336329 (PLoS ONE, 2015)
